Sampled rows, rich in hits. Any-hit rate of the full collection: about 4.7%.
HepG2 tox = counter-screen for TGF-b inhibitors: cytotoxicity in HepG2 cells | HepG2 CAGA-GFP viability, ATP luminescence, 18 h | Potency, µM (doses to about 46.1 µM), inactives show top-dose activity change, negative = cytotoxicity, usual class: cytotoxic | 0.76% of 410,000 active; also: potency is read from the fitted curve at half-maximal effect
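CellTiter-Glo luminescence gave cytotoxicity after 18 hours at 37 degrees C. The cells were HepG2 CAGA-GFP in 1% FBS DMEM, stimulated with 500 pg/mL TGF-beta after compound addition. %Activity was normalised to no-cell wells (complete cell-killing) and DMSO (no toxicity), and curves were fitted and classified.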
D3 antag = blocks the human D3 dopamine receptor; max response, negative = inhibition, %; P35462; 2.5% of 360,000 active; D3R cells, DiscoveRx beta-arrestin luminescence, antagonist mode; active compounds read low; in the data active = max response below about -50%; inconclusive = no clear call, values can overlap the other calls; also: % is scaled to controls: 0 for no effect and ±100 for the full control effect
Target sequence (P35462 whole entry, looked up): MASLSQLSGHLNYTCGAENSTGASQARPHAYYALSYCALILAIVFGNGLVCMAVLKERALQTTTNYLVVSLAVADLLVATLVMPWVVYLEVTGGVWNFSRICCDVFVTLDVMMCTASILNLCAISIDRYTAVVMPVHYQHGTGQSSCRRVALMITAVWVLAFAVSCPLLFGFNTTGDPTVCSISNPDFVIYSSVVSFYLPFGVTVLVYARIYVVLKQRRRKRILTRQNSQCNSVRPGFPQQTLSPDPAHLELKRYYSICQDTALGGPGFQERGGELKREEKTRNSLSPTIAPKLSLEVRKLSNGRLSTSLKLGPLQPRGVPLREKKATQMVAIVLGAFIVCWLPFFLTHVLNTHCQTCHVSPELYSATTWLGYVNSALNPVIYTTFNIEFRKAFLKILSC
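Cells expressing the human receptor were seeded at 1500 cells/well, incubated overnight at 37 degrees C in 5% CO2, then exposed to library compounds with dopamine controls for 90 minutes at 37 degrees C before luminescent detection.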
S2 tox = cell viability loss in ATXN counter-screen; S2 cells (HEK-293 line with an ATXN2-luciferase reporter) viability, CellTiter-Fluor protease fluorescence, 24 h; Potency, µM (titrated, usually from 56.7 µM), hits mostly cytotoxic; 0.49% of 400,000 active; AID 651635; also: potency is read from the fitted curve at half-maximal effect; nearly all actives have a fitted effect of over 40% in size
TGFb SMAD3 inh = inhibitors of TGF-b signaling | HepG2 CAGA-GFP TGF-b/SMAD3 reporter, GFP fluorescence, 18 h; TGF-beta stimulated, 500 pg/mL final | Potency, µM (highest dose often 46.1 µM), without a hit: at the top dose activity, negative = inhibition, actives largely listed as inhibitors | 1.2% of 410,000 active | AID 588855; also: potency is read from the fitted curve at half-maximal effect; % is scaled to controls: 0 for no effect and ±100 for the full control effect; nearly all actives have a fitted effect of over 65% in size
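Per well, imaged GFP fluorescence of HEPG2 CAGA-GFP cells gives the signal; cells get compound, then TGF-beta (500 pg/mL final), 18 h at 37 degrees C; %Activity versus -TGF-beta and +DMSO controls.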
ATXN2 expr inh = inhibitors of ATXN2 expression; HEK-293 ATXN2-luciferase reporter, luminescence, 24 h; Potency, µM (titrated, usually from 57 µM), inactives show top-dose activity change, negative = inhibition, usual class: inhibitors; 0.72% of 360,000 active; also: potency is read from the fitted curve at half-maximal effect; % is scaled to controls: 0 for no effect and ±100 for the full control effect; nearly all actives have a fitted effect of over 55% in size
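ATXN2-luciferase reporter cells (luciferase flanked by upstream and downstream ATXN2 gene portions) were treated 24 h at 37 °C with compounds at up to 57 uM. SteadyGlo luminescence gave expression; GF-AFC fluorescence gave viability.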
DRD3 agonist = D3 dopamine receptor (human) agonism | 0.58% of 410,000 active | D3R DiscoveRx beta-arrestin cells, luminescence, 90 min | max activation, %; in the data active = max activation above about 30%; also: 0% is about no effect
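Agonist mode: compounds and dopamine controls were applied to plated cells for 90 min at 37 degrees C after an overnight attachment at 1500 cells/well. Luminescent read-out followed 30 - 60 minutes at room temperature with DiscoveRx detection reagent.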
The depositor's hits bear a star; i = inactive; ? = inconclusive; nt = no result given; ! = a repeat was not active. Unless noted, calls follow the shape of the dose curve; as a rule, active = well fitted curve in the direction sought with a large enough effect; inconclusive = small, poorly fitted or top-dose-only effect, or another doubt; inactive = no such curve, though single readings can be large; an effect the other way counts as inactive or inconclusive.

SMILES | HepG2 tox | D3 antag | S2 tox | TGFb SMAD3 inh | ATXN2 expr inh | DRD3 agonist
COC(=O)c1c(NC(=O)C(Cl)Cl)sc2c1C(C(=O)OC)CC2 (configuration not stated) | -72.3% | -12.9 | i | 11.2µM* | nt | -9.2
O=C(C[n+]1ccccc1)N/N=C/c1cc(Br)cc(Br)c1O | 2.6% | -165.2* | nt | -26.2% | -31.1% | -44.9
COc1cc(/C(C)=N\NC(N)=S)cc(OC)c1OC | -1.7% | 17.5 | i | -1.9% | -3.7% | 2.5
CC(=O)Nc1nc2ccccc2n1CCN(C)C | -19.3% | -15.2 | i | 14.1% | -0.4% | -3.0
CCOc1cc(C2C(C#N)=C(N)OC(C)=C2C(C)=O)c(Br)c(Br)c1OC(C)C (configuration not stated) | -58.1% | -8.4 | i | 15.8µM* | 0.8% | 5.1
O=c1cc(C(F)(F)F)nc(SC/C=C/c2ccccc2)[nH]1 | -32.6% | 38.2 | i | 14.1µM* | nt | 0.2
COc1ccc2cc([S+]([O-])Cc3ncc(C)c(OC)c3C)nc2c1 | nt | nt | nt | nt | 20.6% | nt
O=c1[nH]c(=O)n(C2CCCCC2)c(O)c1C1=Nc2ccccc2SC(c2ccc(Cl)cc2)C1 (configuration not stated) | -4.6% | nt | i | 23.1% | 90.9% | 8.7
COc1ccc(-c2cc(C(F)(F)F)nc(S(=O)(=O)CCCC(=O)Nc3cccc(O)c3)n2)cc1OC | 5.62µM* | -52.9* | nt | 3.55µM* | -98.1% | -22.1
c1ccc(CNc2nc(NCc3ccccc3)c3ccccc3n2)cc1 | -111.7% | -11.0 | nt | ? | ? | -4.7
COc1ccc(NC(=O)C(=O)NCCC2CCCCN2S(=O)(=O)c2ccc(F)cc2)cc1 (configuration not stated) | 4.1% | -19.3 | i | -17.0% | 2.51µM* | -13.8
CC(=O)Nc1nnc(SCc2cc(=O)c3cc(C)ccc3[nH]2)s1 | 2.8% | nt | i | -41.0% | -1.4% | -2.6
COc1cc(/C=C/CN2CCOc3ccc(C(O)c4cccnc4)cc3C2)ccc1O (configuration not stated) | nt | nt | i | nt | nt | nt
Cc1ccc(-c2nc3sc(C(N)=O)c(N)c3c3c2CCCC3)cc1 | -4.0% | 64.9 | i | ? | -10.0% | 26.5
OC(COc1cc(Cl)c(Cl)cc1Cl)CN1CCN(c2ncccn2)CC1 (configuration not stated) | -23.8% | ? | i | -3.4% | -8.5% | 16.5
O=C(CNC(=O)c1ccccc1Br)N/N=C/c1cc(Br)ccc1O | -7.8% | 5.7 | i | -16.8% | 10µM* | 11.7
CC(C)c1ccc(NC(=O)c2ccc(NC(=O)CCS(=O)(=O)c3cccs3)cc2)cc1 | -3.6% | nt | ? | -1.3% | -7.1% | 0.3
CCCn1c(=O)c2sccc2n2c(CCCC(=O)Nc3ccc(Oc4ccccc4)cc3)nnc12 | -39.8% | nt | nt | 17.8µM* | nt | 4.5
Cc1ccccc1C(=O)NC1CC2CCCC(C1)N2Cc1ccc(Cl)cc1 (configuration not stated) | 0.8% | -96.9* | i | 1.2% | 8.5% | -18.7
CCc1ccc(OCC(=O)NC(NC(=S)Nc2ccccc2)C(Cl)(Cl)Cl)cc1 (configuration not stated) | 11.2µM* | -5.4 | i | ? | ? | -12.1
COc1ccc(C(=O)N2CCC(C(=O)Nc3ccccc3Cl)CC2)cc1 | 4.7% | nt | i | 7.0% | 1.4% | 1.6
O=C(C=Cc1ccccc1O)c1ccccc1O | 22.4µM* | -9.8 | ? | ? | -24.2% | -9.2
CCCCCc1c(-c2ccccc2OC)ncn1CCc1ccccc1OC | nt | 61.7 | nt | nt | -35.3% | -5.1
O=C(NC1CCCCC1)N1CCC(n2c(=O)[nH]c3ccccc32)CC1 | -3.6% | 0.0 | i | -0.8% | -16.5% | -7.1
O=C(NC(NC(=S)Nc1cccc(C(=O)O)c1)C(Cl)(Cl)Cl)OCc1ccccc1 (configuration not stated) | -18.8% | 7.4 | i | -20.2% | -5.3% | 8.1
SMILES | HepG2 tox | D3 antag | S2 tox | TGFb SMAD3 inh | ATXN2 expr inh | DRD3 agonist
Cc1[nH]c2ccc(C(=O)Nc3ccc(F)cc3)cc2c1C | 5.0% | nt | nt | 0.0% | nt | -17.9
CC(=O)c1ccc(OC2(C)CCN(Cc3ccc4ccccc4c3)C2)cc1 (configuration not stated) | -29.8% | -29.7 | i | -9.1% | -14.9% | -25.9
CCCCCCN(C(=O)CCl)c1ccccc1 | -114.6% | -17.1 | ? | 22.4µM* | nt | -7.3
CCOc1ccc(NC(=O)c2nc(S(=O)(=O)Cc3ccccc3)ncc2Cl)cc1 | 11.2µM* | nt | nt | 11.2µM* | nt | nt
C/C(=C(\CCO)SS/C(CCO)=C(\C)N(C=O)Cc1cnc(C)nc1N)N(C=O)Cc1cnc(C)nc1N | nt | nt | i | nt | 16.6% | 9.2
Cc1c(-c2ccc(O)cc2)n(Cc2ccc(OCCN3CCCCCC3)cc2)c2ccc(O)cc12 | nt | nt | 15.8µM*! | nt | 17.8µM*! | -24.8
O=C(NCc1cccnc1)c1ccc2sc([C@@H]3O[C@H](CO)[C@H](O)[C@H](O)[C@H]3O)nc2c1 | -5.9% | -55.1* | i | 0.8% | 2.3% | -5.3
COc1cccc(-c2cnc3c(NC(C)=O)cc(-c4cccc(C(=O)NCCN(C)C)c4)cn23)c1 | 12.6µM* | -27.4 | ? | ? | ? | -7.5
CC(C)(C)NCCOCCOc1ccc(Cl)cc1C(C)(C)C | -26.3% | ? | ? | -5.7% | nt | -1.3
C[C@@H]1[C@H]2[C@@H](O[C@@H]3O[C@H](CO)[C@@H](O)[C@H](O)[C@H]3O)OC=C(C(=O)O)[C@H]2C[C@@H]1O | -43.3% | -11.5 | i | ? | -15.5% | 42.5*
COc1cccc(CC2(CO)CCCN(Cc3ccc(C)s3)C2)c1 (configuration not stated) | -15.6% | ? | i | -12.9% | -42.5% | -23.8
CC(=O)C[C@H]1c2cc(C(F)(F)F)ccc2S(=O)(=O)N1C1CCCCC1 | -16.2% | -26.4 | i | 11.2µM* | -4.5% | -1.2
NC(=O)CSc1nc2ccccc2c(=O)n1CCc1ccccc1 | -22.7% | -9.5 | i | -1.6% | -9.1% | 3.3
COC(=O)c1c(OCc2cccnc2)cc(=O)n2c1CCN(C(=O)c1cccc(N(C)C)c1)CC2 | nt | nt | i | nt | nt | nt
CCOc1c(OC(C)=O)ccc(/C=C/c2ccc3cccc(OC(C)=O)c3n2)c1[N+](=O)[O-] | -74.0% | 0.0 | ? | 12.6µM* | -1.1% | 0.0
Cc1ccc(C(=O)Nc2cnn(-c3ccc(C(=O)NCc4nc(-c5ccccc5)n[nH]4)cc3)c2)c(C)c1 | nt | nt | i | nt | nt | nt
CCc1cc(=O)[nH]c(SCc2nc(-c3cccc(Cl)c3)no2)n1 | -9.6% | nt | nt | -15.2% | nt | 3.9

Source: PubChem (National Center for Advancing Translational Sciences (NCATS))
